Measured values taken from PubChem BioAssay (NCI).
The panel holds about 83,000 compounds, 20% with a hit somewhere; the sample as a whole holds those more often.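 Note: values are percent growth. 100 is the growth of untreated cells, values between 100 and 0 indicate rising inhibition; between -100 and 0 indicates cell death.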 Calls of active or inactive are those of the source.

Tested on: BT-549 breast
Assay: NCI-60 one-dose screen, 48 h (100 = growth as untreated, 0 = no growth, -100 = all killed)
Conditions: 10 µM unless noted
Procedure: Growth inhibition of the BT-549 human tumor cell line is measured as a screen for anti-cancer activity. Cells are grown in 96 well plates and exposed to the test compound for 48 hours. Compounds are tested at a single concentration, which is 10^-5 M for most compounds. The reported endpoint is percent growth (GI% or GIPRCNT), where numbers from 0 - 100% represent growth inhibition, and numbers from -100% - 0 represent cell death. For example, a value of 40 represents 60% growth inhibition. A value of 0 means no net growth occurred over the course of the experiment. A value of -40 indicates 40% of cells at the beginning of the experiment died by the end of the experiment. A value of -100 means all cells are dead at the end of the experiment.
NCI-60 Human Tumor Cell Lines Screen was performed using the standard one-dose NCI protocol, which is described in more detail at https://dtp.cancer.gov/discovery_development/nci-60/default.htm.
Compounds with GIPRCNT values below 10 were considered active. Activity score was based on GIPRCNT using the following formula: […]
Score is 0 for GIPRCNT values of 100 or above, 50 for GIPRCNT values of 0, and 100 for GIPRCNT values of -100.

Structure (SMILES)	growth
Cn1c2ccccc2c2nnc(NCCCCO)nc21	101% (inactive)
NC(=S)N/N=C/c1ccc(OC(=O)COc2ccccc2)cn1	40.9% (inactive)
COc1ccc(NNS(=O)(=O)O)cc1	102% (inactive)
Cc1[nH]nc(C(N)=O)c1[N+](=O)[O-]	109% (inactive)
CCCCCC#CC(=O)O	64.1% (inactive)
COC(=O)c1ccc([N+](=O)[O-])c(C)c1	86.3% (inactive)
Cc1ccc(NCN2C(=O)c3ccccc3C2=O)c(C)n1	108% (inactive)
CCOS(=O)(=O)c1ccc([N+](=O)[O-])cc1	111% (inactive)
Cc1cc(Cc2ccccc2)c(O)c(Cc2ccccc2)c1	84.1% (inactive)
O=C1C=Cc2ccccc2/C1=C/c1[nH]c(=O)[nH]c1O	20.6% (inactive)
Cc1ccc(S(N)(=O)=O)cc1Cl	77.9% (inactive)
Cc1[nH]n(-c2ccccc2)c(=O)c1C=NC(=S)C(N)=S	108% (inactive)
CC(=O)OCC1OC(n2cnc3c(=S)nc(N)[nH]c32)C(OC(C)=O)C1OC(C)=O (stereo not given)	79.4% (inactive)
Cc1cc2nc(C)c(C)nc2cc1C	100% (inactive)
C=CC(C)C(C)(C)O (stereo not given)	97.3% (inactive)
N#C/C(=C\c1ccc(C#N)cc1)C(=O)c1ccccc1	112% (inactive)
Cc1onc(-c2c(F)cccc2Cl)c1-c1ncc(-c2ccc(Br)cc2)o1	40.7% (inactive)
CCOC(=O)/C(O)=C(\C=N\C(=S)Nc1ccc(Cl)c(Cl)c1)C(=O)OCC	100% (inactive)
Nc1ccc(F)cc1F	103% (inactive)
CCOC(=O)c1cc(Cl)c(O)c(Cl)c1	105% (inactive)

Structure (SMILES)	growth
C/C(O)=C(/C=N/C(=S)Nc1ccccc1)C(=O)Nc1ccccc1C	107% (inactive)
CN(C)c1ccc(/C=C/C(=O)c2ccc(NC(N)=O)cc2)cc1	91.7% (inactive)
CCC12OC(COc3ccccc3)CN1CCN2c1ccccc1 (stereo not given)	105% [100 µM] (inactive)
O=c1cc(Cl)nc2ccccn12	107% (inactive)
COc1ccc(C)cc1NC(=O)SC(C)C	101% [100 µM] (inactive)
Cc1ccnc(Nc2nc3ccccc3[nH]2)n1	112% (inactive)
Nc1ncnc2c1ncn2C1OC(CO)C2OC21 (stereo not given)	110% (inactive)
CC(O)C(F)(F)C(F)(F)C(F)(F)F (stereo not given)	107% (inactive)
Oc1ccc(N=Cc2ccc(OCc3ccccc3)cc2)cc1	84.6% (inactive)
O=C(CC(CC(=O)c1ccccc1)c1ccccn1)c1ccccc1	101% (inactive)
CCCCCCCCCCCCCC/C=C\C(CC(=O)O)C(=O)O (stereo not given)	116% (inactive)
c1cc(CNCCNCc2ccncc2)ccn1	117% (inactive)
O=c1nc(Nc2cccc(Cl)c2)oc2cc(Cl)oc(=O)c12	91.2% (inactive)
C[C@H](CCC[C@H](C)OS(=O)(=O)c1ccccc1)OS(=O)(=O)c1ccccc1	125% (inactive)
CC(=O)N(CCCCCCN(C(C)=O)C(C)=O)C(C)=O	98.4% [100 µM] (inactive)
C(=C\c1ccncc1)/c1ccncc1	91.2% (inactive)
CCOC(=O)c1c(C)[nH]c(C)c1C=O	95.8% (inactive)
Cn1c(=O)c2[nH]c(CCCCC(=O)O)nc2n(C)c1=O	106% (inactive)
N#Cc1ccc(OC(=O)Nc2cc(Cl)cc(Cl)c2)cc1	-27.1% [100 µM] (active)
CC(C)c1ccc(C(=O)OCCCl)cc1	100% (inactive)
